The supplement of paper PMC6555819

tested on: VDR:RXRa (NR concentration 270 nM, RXRa partner concentration 90 nM); test: PBM binding z-score (relative to random genomic background probes); higher = stronger binding; sequences stand for … in GC…GCGATTGACAGCGTAGAATGAAGG
Experimental: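 Protein-binding microarray (Agilent 4x180K custom design, double-stranded 60-nt probes: 5' GC cap, 34-nt variable region, 24-nt constant primer region; full probe sequence given). Purified or IVT nuclear receptor:RXRα heterodimers (3:1 NR:RXRα, mostly 270:90 nM) or homodimers were incubated for 1 h in PBS with 2% milk and no ligand, then detected with Alexa488 antibodies. Fluorescence from o1-orientation probes (~5 replicates averaged) was converted to z-scores against 500 random hg19 background probes. Variable regions are seed direct-repeat (DR0–DR5) sites, all their single-nucleotide variants and half-site ablations.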

Row | Sequence | PBM binding z-score
1 | ACTAGCGGGCCAAGTTTGGGTCACTCAAACAAAG | 0.318
2 | AGAACGAGGTTATACGTAGATCAGGGAAGAAAGT | 1.08
3 | TCTTGTAGATCAGCAGGATAAGAAAGCTGGCCAA | -0.113
4 | TGAATGAGGTTATAAGGTCAGGGAACGTTGCAAA | 4.04
5 | GCTCGGAGGACAAGGTCAGTGCTTTGTCCGTAGA | 1.19
6 | GATACAGGGTCAAGGCCTGAGTACGCGTATTGAT | 4.48
7 | CCTAGCTGGTCAAGGTCACACACGCTATAGGTAC | 3.75
8 | AGTCAAATTTCAGGACGAGGTAACGTAAAGCACG | -0.0744
9 | ATCGTAAGGTCGACGAGGTGAGTATACACCGTTT | 4.52
10 | CCTACTGGGCCAGAGGTCATTGATTCCAATGCTC | 4.47
11 | GCATATAGGTACTACAAGGTGAAAGTCCGATTGT | 0.143
12 | GCTACTTGGTCAGTAAAAGGTCACACACCGGTCG | 4.16
13 | TCGAGTAAGTTAGTCGGGGCATTCAGCCAACATA | -0.133
14 | GGAACGAGGGCATTCGAGTAGATAGCATGGCGAT | 0.958
15 | GCTTGTAGAACAAGGTTAAGAAAGACTAAGCTAA | 0.106
16 | CCTAGTTGGTCAGGAGGTCACACAACGGATATGA | 3.97
17 | CGAACTAGGTCATTGACAGGACCGTGAATAGTAA | 1.51
18 | CTTCCAAGGTCAAAGGTCAGTGAAGAGATGACGG | 6.57
19 | CGAACTAGGTCAGAACAGGACAGTGCAGGATGAT | 0.787
20 | TCTATTAGCTGATTAGGGCAACCGAAACAGCGGA | 0.11

Row | Sequence | PBM binding z-score
21 | CAACCTAGGTCACAGAGGTCAAAGTCCGTGCGTA | 8.21
22 | ACTATTAGTTGAATTAGGGCAACCGATACGACGC | 0.274
23 | CGTCCAAGGTAATAGGAGGTCAGTGAAGACAGAT | 2.56
24 | CGAACTAGGTCATACAGGACAGTGAATACATTGA | 3.99
25 | CGTCCAAGGTCAGGAGGTCAGTGAAAGCGACGTG | 4.66
26 | ATCTCCAGGTAAAGATAGTTCAGTGAATGCAAAT | 0.845
27 | AGTCAAAGTTCATCTAGGTGACGTAAGATATGCT | 4.96
28 | CAAACTAGGTCACGAAAGGTAAAAGTCGAATGAC | 3.25
29 | ATCTCTAGGTATCCAAGTTCAGTGAATGCCGAAC | 2.38
30 | CAAACTAGGTCACCGGAAGATCAAAGTCCGCATG | 2.62
31 | ACAGACAGGTGAGTGATGGTAACTCAGCTGGACG | -0.122
32 | TATCCTAGGTCATGGGCCAGTATACCACGCGAAC | 2.75
33 | GCTATTAGTTGAAAGGGCAACGGAATGATTCTCG | 0.383
34 | TCGAGTAGGTTAGTCGGGGCGTTCAGCCAACATA | 1.48
35 | CCGAGCAGGCCAGGGTCACTCAAGCATTTCGCTT | 2.6
36 | CAAACTAGGTCACAGAGGTCAAAGGCCGTGCGTA | 8.04
37 | TCTGCTAGGTCATTTGGTCAGCTAACGAGCTGCC | 2.21
38 | TCATATAGGTAAAAGTGAAAGTCGAACGATATGA | 0.265
39 | TAGCCTAGGTCAGATCGGGCCAGTAAACGCTATA | 0.5
40 | GCTGCTAGGTCAGGTTGGTCAGCTACCGGGTACG | 0.397
